SF-1 inh – inhibitors of human SF-1, primary screen, cell-based, CHO-K1, Gal4-SF-1 LBD, luciferase luminescence | Steroidogenic factor 1 (Homo sapiens), Q13285 | CHO-K1 Gal4-SF-1 LBD luciferase reporter | inhibition, % at 10 µM | 65,000 compounds, 0.55% hits;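 active = inhibition above the mean inhibition of all tested compounds plus 3 SD, cut at about 48% in these data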
Hits are given with their value; n = inactive. Only a selection was taken, and hits are over-represented in it overall.

SMILES	SF-1 inh
Cc1onc(-c2ccccc2)c1C(=O)Nc1cccc(C#N)c1	n
CCOC(=O)c1c(C)nc(-c2ccccc2)nc1N	n
COc1cccc(OCCN2CCN(c3ncnc4c3cnn4-c3ccccc3)CC2)c1	n
Cc1c(S(=O)(=O)Nc2cc(Cl)ccc2Cl)c(=O)n(C)c(=O)n1C	n
CCC(=O)c1ccc(N2CCN(C(=O)c3ccc(Br)cc3)CC2)c(F)c1	n
COc1ccc(CCNc2c(C)c(C)nc3ncnn23)cc1	81
Nc1nc(Cl)nc2c1ncn2[C@H]1C[C@H](O)[C@@H](CO)O1	79
Cc1ccc(-c2csc(N3CCC(NS(=O)(=O)c4ccc5c(c4)OCCO5)CC3)n2)cc1	53
COc1ccc2sc(NC(C)=O)nc2c1	n
Cc1ccccc1S(=O)(=O)Cc1ccc(C(=O)N2CCN(c3cccc(C)c3C)CC2)o1	82
O=c1[nH]c(N2CCOCC2)nc2ncn(Cc3ccccc3)c12	n
COc1cccc(NC(=O)N2CCN(c3cccc(C)c3)C(C)C2)c1 (configuration not stated)	n
Cc1ccc2cccc(OC(=O)c3ccc4c(c3)OCCO4)c2n1	n
O=C(NCCC1=CCCCC1)NC1CCCCC1	n
Nc1nonc1-c1noc(CCCN2C(=O)c3ccccc3C2=O)n1	n
CCOC(=O)c1ccc(NC(=O)N(CC)CC)cc1	n
Cc1cccc(-c2nc(C#N)c(NC3CCCCC3)o2)c1	n
CS(=O)(=O)N1CCN(c2ccccc2NC(=O)Cc2ccccc2)CC1	n
O=c1[nH]cnc2c1N1CCC2CC1	n
CC1(C)CC(=O)c2cnc(NCc3ccco3)nc2C1	n
CN=Cc1cc(-c2ccccc2)sc1O	n
Cc1cccc(-n2ncc3c(N(C)C4CCCCC4)ncnc32)c1	77
CCc1nc2oc3ccccc3c(=O)c2c(=O)n1-c1ccccc1	n
c1c2c(cc3sc(N4CCOCC4)nc13)OCO2	n
COc1cc2ccccc2cc1C(=O)Nc1cccnc1	n
SMILES	SF-1 inh
Cc1cccc(-n2ncc3c(NCc4ccco4)ncnc32)c1	n
CCN1CCN(CNC(=O)c2cnccn2)CC1	n
CCN(c1ccccc1)c1ncnc2c1cnn2-c1ccccc1	n
CC(C)OC(=O)c1ccc(NC(=O)C2C3CC4OC(=O)C2C4C3)cc1 (configuration not stated)	n
COC(=O)c1cc(S(=O)(=O)N2CCC(C)CC2)ccc1F	n
CCC1CCc2c(sc(NC(=O)c3ccoc3C)c2C(N)=O)C1 (configuration not stated)	n
CC(C)(C)c1ccc(-c2cc(N)n[nH]2)cc1	48
c1ccc(CCc2nc(-c3ccccn3)no2)cc1	n
NC(Cc1cccc2nsnc12)C(=O)O (configuration not stated)	n
O=c1c2ccccc2nc2c3ccccc3c(N3CCOCC3)nn12	n
c1ccc(-n2ncc3c(NCCN4CCCCC4)ncnc32)cc1	n
c1coc(-c2nnc(NC3=NCCC3)o2)c1	n
O=C(CCc1c[nH]c2ccccc12)NCC1CCCO1 (configuration not stated)	n
Cc1cc(/C=N/n2cnnc2)c(C)n1-c1ccc(OCc2ccc(F)cc2)cc1	86
c1ccc(OCCSc2ncnc3nc[nH]c23)cc1	n
CCOC(=O)N1CCC(NC(=O)c2ccc(OC)c(CN3CC(=O)N4CCCC4C3=O)c2)CC1 (configuration not stated)	n
CCOC(=O)C1=Nc2ccccc2C1=[N+]=[N-]	84
CCOC(=O)c1c(NC(=O)CSc2nc(C)cc(C)c2C#N)sc(C(C)=O)c1C	n
CCn1c(=NC(=O)CN2C(=O)CCC2=O)sc2c(C)cc(C)cc21	n
COc1cccc(N2CCN(c3ncnc4c3[nH]c3ccccc34)CC2C)c1 (configuration not stated)	85
CCOC(=O)N1CCC(NC(=O)C2CCCN(Cc3nc(-c4cccc(Cl)c4)oc3C)C2)CC1 (configuration not stated)	58
CCOCC(=O)Nc1cccc(Br)c1	n
CCOC(=O)N1CCC(C(=O)Nc2ccc(OCC)cc2)CC1	n
CCCN(Cc1ccccc1)C(=O)Nc1ccc2c(c1)nnn2C	n
N#CC(C#N)=c1ccc2c(c1)NC1(CCCCC1)N=2	65
SMILES	SF-1 inh
CCCC12CN3CC(C)(CN(C1)C3c1ccc(OC(C)C)cc1)C2=O (configuration not stated)	n
C=CCNC(=O)C(C#N)c1nc2ccccc2nc1N1CCN(Cc2ccccc2)CC1 (configuration not stated)	n
Cc1ccc2c(c1)[nH]c1c(N3CCN(Cc4ccccc4)CC3)ncnc12	50
CCc1ccc(-c2ccc(C(=O)O)cc2)nc1	n
CCNC(=O)NC(=O)COC(=O)c1ccccc1SCC(=O)NC(=O)NCC	n
CCOC(=O)Cn1c(-c2ccccn2)nc2ccccc21	n
O=C(c1ccncc1)N(Cc1cc2ccccc2[nH]c1=O)C1CCCCC1	n
